The values that follow come from PubChem BioAssay (NCI).

SMILES strings stand for the structures. This is part of a sample that, as a whole, favours compounds with a hit. Of some 83,000 tested, about 20% had one in any assay.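 The endpoint reported here, percent growth, reads 100 for growth as untreated, 0 for no net growth and -100 for all cells dead.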 Values without a mark were called inactive. Active and inactive are the calls of the source. How the source made its calls: active means growth percent below 10; inactive means the rest.

Assay in all cases: NCI-60 one-dose screen, 48 h (100 = growth as untreated, 0 = no growth, -100 = all killed)
Holding throughout (details): 10 µM unless noted

Test [1] relates to SK-MEL-2 melanoma.
The test system of test [2] is EKVX NSCLC.
Test [3] relates to SN12C renal.
For test [4], the system named is UO-31 renal.
Test [5] has as its system TK-10 renal.
Test [6] concerns ACHN renal.
Test [7] has as its system CAKI-1 renal.
The subject of test [8] is A498 renal.
Test [9] relates to CCRF-CEM leukemia.
Test [10] relates to MOLT-4 leukemia.

As to `COC(=O)c1c(C(=O)OC)c2c3ccccc3c3ccccc3n2c1C(=O)C(F)(F)F`, the growth in test [1] was 94.4%; in [2] it was 98.2%; in [3], 92.7%; in test [4], 65.9%; in test [5] it was 113%; in test [6], 93.7%. Further, the growth in [7] was 64.8%; in test [8], 138%; in test [9], 98.2%; in [10], 117%.

In the case of `COc1ccccc1/C=C/c1cccc(NC(=S)NCCCCN(C)C)c1`, the growth in test [1] is -81.4% (active); in [2], -91.7% (active); in test [3] it was -96.6% (active); in test [4], -84.9% (active); in test [5] it was -82.7% (active); in test [6], -100% (active). The growth was -87.8% (active) in [7], -65.9% (active) in [8], -38.8% (active) in test [9] and -32.9% (active) in test [10].

Take `N#CC1=C(c2cccs2)Nc2c(c(-c3ccccc3)nn2-c2ccccc2)C12C(=O)Nc1ccc(Cl)cc12` (stereo not given): the growth in [1] was 22.8%; in test [2], 13.3%; in test [3], 33.8%; in [4] it was 12.7%; in test [5], 31.5%; in [6] it was 12.6%. Further, the growth in test [7] is 23.3%; in [8] it was 88.8%; in [9] it was 13.7%; in test [10] it was 19.3%.

Take `COc1cc(CNC(=O)C[C@H](C)CCC=C(C)C)ccc1OCc1cn(-c2ccccc2F)nn1`: the growth in [1] was 78.6%; in [2], 78.3%; in test [3] it was 76.1%; in test [4], 71.9%; in [5], 95.8%; in test [6], 65.3%. In addition, the growth in test [7] was 55.1%; in test [8] it was 103%; in [9] it was 97.3%; in [10] it was 74.8%.

Consider `O=C(Cn1c(-c2ccccc2)nc2ccccc21)N=Nc1c(O)[nH]c2ccc(Cl)cc12`, for which the growth is 17.6% in [1]; 9.78% (active) in [2]; 5.72% (active) in [3]; 1.39% (active) in [4]; 28.5% in [5]; -47.3% (active) in test [6]. The growth is 13% in test [7], -5.31% (active) in [8], 31.8% in [9] and 27.4% in test [10].

Regarding `O=C(/C=C1\C(=O)N(Cc2ccccc2)c2ccccc21)c1cc2ccccc2oc1=O`, the growth in [1] is 109%; in [2], 79.6%; in test [3], 93%; in [4] it was 42.9%; in [5], 84.6%; in [6], 17.9%. The growth in [7] is 69.9%; in test [8], 144%; in [9], 43.6%; in test [10] it was 31.9%.

As to `N/C(=N\c1nc2ccccc2s1)NC(=O)Nc1ccccc1[N+](=O)[O-]`, the growth was 20.5% in [1]; 38.7% in test [2]; 5.63% (active) in test [3]; 26.8% in test [4]; 52.8% in [5]; 20.2% in test [6]. Also, the growth in test [7] is 16%; in [8] it was 89%; in test [9] it was 1.29% (active); in test [10], 15.2%.

As for `Cc1nn(-c2ccccc2)c2nc(C)n(CC(=O)N/N=C/c3cccc([N+](=O)[O-])c3)c(=O)c12`, the growth in [1] was 101%; in test [2], 76.8%; in test [3], 89.1%; in test [4], 69.7%; in test [5], 103%; in test [6] it was 104%. For the same compound, the growth in test [7] was 88%; in test [8], 95.8%; in test [9], 85.1%; in test [10], 88%.

For the compound `Cc1ccc(S(=O)(=O)N(CCn2ccnc2[N+](=O)[O-])CCn2ccnc2[N+](=O)[O-])cc1`, the growth in [1] is 105%; in [2], 95.5%; in test [3], 105%; in test [4] it was 76.4%; in [5], 98.4%; in test [6], 101%. Moreover, the growth in test [7] is 89.2%; in [8] it was 112%; in test [9] it was 100%; in test [10] it was 99.8%.

As to `Cc1cc(C(NC(=O)C2CC3(CC(Nc4cccc5c4C(=O)N(C4CCC(=O)NC4=O)C5=O)C3)C2)c2ccc3c(c2)OC(F)(F)O3)c(O)c2ncccc12` (stereo not given), the growth is -4.6% (active) in [1]; 6.4% (active) in test [2]; 14.1% in test [3]; -5.11% (active) in test [4]; 36.1% in test [5]; 5.49% (active) in test [6]. Further, the growth in test [7] was 10.6%; in test [8], 115%; in [9], -7.69% (active); in test [10] it was 4.24% (active).

`COc1c(F)ccc(C(=O)Nc2ccc3nc(NC(=O)C4CCCN(S(=O)(=O)c5ccc(C(C)(C)C)cc5)C4)sc3c2)c1F` (stereo not given): the growth was 71.3% in test [1]; 59% in [2]; 57% in [3]; 44.3% in [4]; 93.6% in test [5]; 63.4% in [6]. Moreover, the growth was 69.3% in [7], 84.7% in test [8], 57.9% in test [9] and 29.7% in test [10].

With `CC(C)(C)C(=O)c1c2c(c3ccc4c5ccccc5ccc4n13)C(=O)c1ccccc1C2=O`, the growth was 104% in test [1]; 86.2% in test [2]; 99% in test [3]; 67.9% in test [4]; 118% in [5]; 79.2% in [6]. The growth in test [7] was 85.4%; in [8], 188%; in [9], 99.7%; in [10], 94.3%.

In the case of `O=C(N/N=C/c1c[nH]c2ccccc12)Nc1ccccc1Cl`, the growth is 13.9% in test [1]; 2.29% (active) in test [2]; 0.991% (active) in [3]; 23.2% in test [4]; 34.2% in test [5]; 10.7% in test [6]. The growth in test [7] is 16.1%; in test [8] it was -8.24% (active); in test [9], 9.84% (active); in test [10], 5.56% (active).
